Screens: PubChem, National Center for Advancing Translational Sciences (NCATS)
TDP1 block = qHTS Assay for Inhibitors of Tyrosyl-DNA Phosphodiesterase (TDP1) | hit rate 0.28% among 350,000 | Potency, µM (highest dose often 130 µM), without a hit: at the top dose activity change, negative = inhibition, most hits filed as inhibitors | Tyrosyl-DNA phosphodiesterase 1 (Homo sapiens), Q9NUW8 | recombinant TDP1, AlphaScreen DNA substrate cleavage; note: potency is the fitted concentration of half-maximal effect; % is set by controls: 0 for no effect and ±100 for the full control effect; nearly all actives have a fitted effect of over 40% in size
Target sequence (Q9NUW8 whole entry, looked up): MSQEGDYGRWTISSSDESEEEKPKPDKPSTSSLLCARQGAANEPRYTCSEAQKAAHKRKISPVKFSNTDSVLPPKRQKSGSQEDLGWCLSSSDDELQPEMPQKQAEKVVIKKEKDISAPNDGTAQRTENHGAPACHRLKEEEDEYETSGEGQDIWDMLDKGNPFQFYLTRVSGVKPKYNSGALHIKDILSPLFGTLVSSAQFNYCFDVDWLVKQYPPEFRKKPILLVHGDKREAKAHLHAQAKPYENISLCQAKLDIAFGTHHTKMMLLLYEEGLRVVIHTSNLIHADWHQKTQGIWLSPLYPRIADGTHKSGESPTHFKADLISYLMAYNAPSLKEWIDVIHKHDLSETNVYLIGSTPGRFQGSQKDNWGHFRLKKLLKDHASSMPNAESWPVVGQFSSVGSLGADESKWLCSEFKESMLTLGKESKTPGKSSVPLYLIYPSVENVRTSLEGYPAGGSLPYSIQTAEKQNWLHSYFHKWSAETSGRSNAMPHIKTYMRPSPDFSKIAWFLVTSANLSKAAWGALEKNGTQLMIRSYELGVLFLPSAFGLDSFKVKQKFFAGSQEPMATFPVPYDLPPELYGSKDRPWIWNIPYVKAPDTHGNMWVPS
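E. coli-derived human Tdp1, 1 nM final. Cpd preinc 15 min RT; substrate 15 nM final, 5 min RT; AS bead mix 10 ug/ml final, 10 min RT. Signal loss = tyrosine-FITC cleavage. No-enzyme wells = max signal.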
TDP1 cell CPT = qHTS for Inhibitors of human tyrosyl-DNA phosphodiesterase 1 (TDP1): qHTS in cells in presence of CPT; AID 686979, 2013; Potency, µM (titrated, usually from 46.2 µM), for the others: top-dose activity change, negative = growth inhibition, usual class: inhibitors; chicken DT40 Tdp1-/-;hTDP1 cells + 20 nM CPT, ATP luminescence, 48 h; hit rate 12% among 420,000; note: potency is the fitted concentration of half-maximal effect; % is set by controls: 0 for no effect and ±100 for the full control effect; nearly all actives have a fitted effect of over 55% in size
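Chicken DT40 Tdp1-/- cells stably complemented with human TDP1 were seeded at 400 cells/well in medium containing 20 nM camptothecin, exposed to pin-transferred compounds, and grown at 37 °C for at least 48 hr. Viability was read as ATP luminescence.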
miR-21 reporter = qHTS Assay for Modulators of miRNAs and/orActivators of miR-21. HeLa miR-21 FLuc reporter, luciferase, 48 h. Potency, µM (top dose mostly 38.3 µM), for inactives: at the highest dose activity change, positive = activation, actives largely listed as activators. 340,000 tested, under 10 active;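 note: % of control where 0% means no effect; miR-21 action dims this reporter so a rising signal means less miR-21 action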
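Compounds were titrated across several concentrations (up to approximately 40 uM) and incubated 48 hours with HeLa miR-21-FLuc reporter cells (miR-21 target sequence downstream of FLuc, endogenous miR-21). Readout was firefly luciferase luminescence after lytic detection reagent.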
uPA surface inh = qHTS for Inhibitors of Cell Surface uPA Generation; AID 540303, 2011; Potency, µM (series often up to 38.3 µM), inactives show at the highest dose activity change, negative = inhibition, usual class: inhibitors; hit rate 0.31% among 330,000; cell surface uPA generation assay, qHTS; active = well fitted inhibition curve with a large enough effect; inconclusive = small, poorly fitted or top-dose-only effect; inactive = no such curve, though single readings can be large or run the other way; tested in mouse RAW 264.7 cells; note: potency is the fitted concentration of half-maximal effect; % is set by controls: 0 for no effect and ±100 for the full control effect; nearly all actives have a fitted effect of over 55% in size
DT40 TDP1 no CPT = qHTS for Inhibitors of human tyrosyl-DNA phosphodiesterase 1 (TDP1): qHTS in cells in absence of CPT | Potency, µM (highest dose often 46.2 µM), inactives show at the top dose activity change, negative = growth inhibition, most hits filed as inhibitors | DT40 Tdp1-/- hTDP1 cells, no CPT, ATP luminescence, 48 h | hit rate 15% among 420,000; note: potency is the fitted concentration of half-maximal effect; % is set by controls: 0 for no effect and ±100 for the full control effect; nearly all actives have a fitted effect of over 55% in size
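Seeded 400 DT40-hTDP1 cells/well (vehicle DMSO, no 20 nM CPT); pinned compounds; ≥48 hr at 37 °C; CellTiter-Glo luminescence as viability measure.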
The depositor's hits bear a star; ? = inconclusive; / = not tested or not shown; [ ] = dose if it differs, or a comment. This is a sample that favours compounds with a hit; in the whole collection about 16% have one here. Unless noted, calls come from the whole dose curve; as a rule, active = well fitted curve in the direction sought with a large enough effect; inconclusive = small, poorly fitted or top-dose-only effect, or another doubt; inactive = no such curve, though single readings can be large; an effect the other way counts as inactive or inconclusive.

SMILES	TDP1 block	TDP1 cell CPT	miR-21 reporter	uPA surface inh	DT40 TDP1 no CPT
CCOc1ccc(-n2c(SCC(=O)Nc3ccc(CC)cc3)nc3n[nH]c(C)c3c2=N)cc1	0%	?	1%	-5%	21µM*
O=S(=O)(c1ccc(N2CCCC2)cc1)C(F)(F)F	5%	?	-9%	-5%	12µM*
CC1=NN(c2cccc(C(=O)O)c2)C(=O)/C1=C\C=C/c1ccccc1	8%	0.58µM*	-4%	-16%	1.3µM*
CCN(CC)C(=O)C1=C(C)N(Cc2ccc(C(C)(C)C)cc2)C(=O)C(CC(=O)NC2CC2)C1 (configuration not stated)	/	-5%	/	/	-19%
O=C(Cn1nnc(-c2ccc(OCc3ccccc3F)cc2)n1)N1CCOCC1	6%	-8%	-55%	/	-29%
CC1(C(=O)NS(=O)(=O)c2ccccc2C(F)(F)F)CCN1C(=O)CC1CCCCC1 (configuration not stated)	/	2%	/	/	13%
CC1CCN(CCNC(=O)c2ccc3c(=O)n(Cc4ccc(Cl)cc4)c(=S)[nH]c3c2)CC1	6%	?	-5%	-27%	?
Cc1onc(-c2ccccc2)c1C(=O)N(Cc1ccccc1)C(C)C	/	?	-4%	-1%	26µM*
CCN(CC)CCC(c1ccc(N(C)C)cc1)c1c(OC)cc(OC)c2c(C)cc(=O)oc12 (configuration not stated)	19%	/	/	/	/
O=C(Nc1cccc(S(=O)(=O)N2CCCCCC2)c1)C1CC(=O)N(c2ccc3c(c2)OCCO3)C1 (configuration not stated)	/	-14%	/	3%	-19%
CCCS(=O)(=O)c1nc(S(=O)(=O)c2ccc(C)cc2)c(NCCCN(C)C)s1	8%	-4%	-6%	-2%	25%
NCCCN(Cc1ccccc1)c1ccc(Br)cn1	/	11µM*	/	/	?
COCC1CCN(Cc2cn[nH]c2-c2cc(OC)c(OC)c(OC)c2)CC1	-3%	1%	6%	2%	-3%
C/C(=N\NC(=O)c1c(Br)c(C)nn1C)c1ccc(NC(=O)C(C)Oc2ccc(Cl)cc2C)cc1 (configuration not stated)	4%	?	18%	-13%	?
CC(C)(C)OC(=O)N1CCC(c2c(C(=O)Nc3cccc(C(F)(F)F)c3)cnn2-c2ccc(F)cc2F)CC1	5%	?	28%	/	?
COc1ccc(S(=O)(=O)n2nc(-n3c(C)ccc3C)c3c(F)cccc32)cc1OC	9%	?	6%	5%	?
COc1ccccc1CN1CC(C(=O)NCCSc2nnnn2C)CCC1=O (configuration not stated)	0%	-6%	-4%	-2%	1%
Cc1cc(NC(=O)CCc2nc3cccnc3n2Cc2cccs2)ccc1Br	6%	16µM*	5%	/	21µM*
O=C(COc1ccc(F)cc1Cl)Nc1nc(-c2ccccn2)cs1	-8%	/	/	/	/
CC(=O)Nc1ccc(-c2ccnc3c2CC(C(=O)NCC2CC2)O3)cc1 (configuration not stated)	/	13µM*	/	/	8.2µM*
COc1cc(C(O)c2nc(-c3csc4ccccc34)cs2)ccc1F (configuration not stated)	/	?	/	/	18µM*
COc1ccc(OC)c(/C=N/NC(=O)CCc2ccc(O)c(O)c2)c1	3%	21µM*	0%	-4%	?
O=C(Nc1cccc(Cl)c1Cl)C1CCCO1 (configuration not stated)	/	-9%	-4%	3%	-13%
CCCNC(=O)C1CC(c2ccc(C(F)(F)F)cc2)=NO1 (configuration not stated)	0%	12µM*	-22%	-6%	12µM*
O=C(NC(CO)Cc1ccccc1)c1ccccc1 (configuration not stated)	1%	30%	-21%	-3%	-13%
SMILES	TDP1 block	TDP1 cell CPT	miR-21 reporter	uPA surface inh	DT40 TDP1 no CPT
Cc1ccc(N/N=C(\C#N)C(=O)c2ccsc2)cc1	9%	?	-26%	2%	?
Cc1c(C(=O)NCc2ccccc2Cl)sc2nc3n(c(=O)c12)CCCC3	13%	?	-9%	/	23µM*
O=C(CCSCc1ccccc1F)N1CCN(c2ccc(F)cc2)CC1	3%	?	0%	/	26µM*
Cc1ccc(NS(=O)(=O)c2ccc3c(c2)NC(=O)CC(=O)N3)cc1C	3%	-26%	4%	5%	2%
COC(=O)c1ccc2c(=O)n3nc(Nc4ccc(F)cc4F)sc3nc2c1	4%	12%	-5%	/	6%
Cn1c(N)c(C(=O)CSc2nnc(NC3CCCCC3)s2)c(=O)n(C)c1=O	-21%	?	/	4%	?
CCn1cc(C2=NC(CC(C)C)CO2)c2ccccc21 (configuration not stated)	/	?	-39%	-1%	15µM*
CCOC(=O)C1(Cc2ccccc2)CCCN(C(=O)COc2ccccc2OC)C1 (configuration not stated)	/	23µM*	/	/	13µM*
COc1cc(NC(=O)c2cccc(S(=O)(=O)N3CCCCC3)c2)cc(OC)c1OC	0%	23µM*	/	-3%	?
Nc1nc(N)c(-c2cccc(C(F)(F)F)c2)c(Cc2cccc(C(F)(F)F)c2)n1	/	2.9µM*	/	-13%	1.3µM*
Cn1cnc([N+](=O)[O-])c1S(=O)(=O)c1cccc(Cl)c1	5%	1.8µM*	?	?	2.3µM*
N#Cc1c[nH]n2c(NC3CCCC3)c(-c3ccc(Br)cc3)nc12	9%	18µM*	29%	/	23µM*
COc1ccccc1C(=O)Nc1ccc2oc(-c3ccc(F)cc3)nc2c1	5%	18µM*	-14%	1%	?
COc1ccc2cc3c(N)nn(C(=O)c4ccc(OC)c(OC)c4)c3nc2c1	/	-11%	2%	/	-18%
Cc1ccc(S(=O)(=O)N(C)/N=C/c2ccc(C(=O)O)cc2)cc1	3%	-1%	0%	-1%	9%
C=CCn1c(SCc2c(C)noc2C)nc2sc3c(c2c1=O)CCCC3	-1%	18µM*	-3%	/	?
O=C(/C=C/c1ccccc1[N+](=O)[O-])c1ccccc1Br	3%	21µM*	29%	-12%	8.2µM*
